Laboratory results as given in PubChem BioAssay AID1851 (National Center for Advancing Translational Sciences (NCATS), 2009).
The whole screen tested about 16,000 compounds, of which about 2,600 (16%) were called active. About 20% were inconclusive and are not listed. Not all results are given here. Unmarked numbers belong to inactive results. The call rests on the fitted dose curve; in most records, active means well fitted curve in the direction sought with a large enough effect; inconclusive means small, poorly fitted or top-dose-only effect, or effect the other way; inactive means no such curve, though single readings can be large or run the other way.

molecular target: Cytochrome P450 2D6 (Homo sapiens) (UniProt P10635); assay: Cytochrome panel assay with activity outcomes; settings: recombinant CYP, pro-luciferin dealkylation, luminescence, p450-cyp2d6; series mostly up to 57.1 µM; activity, negative = inhibition: at the top concentration
On the % scale 0 is the no-effect control and ±100 the full control effect.

Chain of Cytochrome P450 2D6 (Homo sapiens) (P10635 whole entry, looked up): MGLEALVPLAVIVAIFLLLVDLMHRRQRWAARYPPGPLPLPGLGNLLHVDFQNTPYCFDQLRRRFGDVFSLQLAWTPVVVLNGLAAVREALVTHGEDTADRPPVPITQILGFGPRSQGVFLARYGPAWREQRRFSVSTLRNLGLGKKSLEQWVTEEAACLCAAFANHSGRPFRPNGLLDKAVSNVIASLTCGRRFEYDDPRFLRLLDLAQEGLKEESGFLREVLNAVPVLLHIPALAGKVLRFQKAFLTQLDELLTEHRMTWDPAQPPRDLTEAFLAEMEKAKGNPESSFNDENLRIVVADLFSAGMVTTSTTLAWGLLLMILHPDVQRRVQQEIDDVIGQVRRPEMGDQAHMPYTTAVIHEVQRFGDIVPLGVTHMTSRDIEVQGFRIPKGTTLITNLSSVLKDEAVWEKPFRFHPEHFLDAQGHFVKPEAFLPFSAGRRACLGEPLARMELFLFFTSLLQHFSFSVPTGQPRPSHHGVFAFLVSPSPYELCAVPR

Compared with `CCCCOC(=O)C1=C(C)Nc2ncnn2C1c1cc(OC)ccc1OC` (stereo unspecified), `CCCCOC(=O)CSc1nnc(-c2cc(OC)c(OC)c(OC)c2)o1` is higher in “activity, negative = inhibition” value: -4.71% for the first, -2.6% for the second.

First: O=C(Cc1ccc(S(=O)(=O)N2CCOCC2)s1)Nc1nc2c(s1)CCCC2
Second: Cc1ccc(S(=O)(=O)N2CCN(C(=O)C3COc4ccccc4O3)CC2)cc1C (stereo unspecified)
The “activity, negative = inhibition” value of the first is higher: -28.9% for the first, -29.7% for the second.

Compared with `Cc1ccc(CN2C(=O)CCC2C(=O)NCc2cccnc2)cc1` (stereo unspecified), `O=C(NCC1CCCO1)C1CCC(=O)N1CCc1ccccc1` (stereo unspecified) is higher in “activity, negative = inhibition” value: -15.9% for the first, -12.3% for the second.

Going from `O=c1c(CCc2ccccc2)nc2cnc(Oc3cccc(Cl)c3)nc2n1C[C@H]1CCCO1` to `O=c1c2ccccc2nc(SCc2ccccc2Cl)n1Cc1ccccc1`, the “activity, negative = inhibition” value falls from -3.35% to -13.8%.

Compared with `CCCN(CCC)CCCNC(=O)c1cc2cc3ccc(OC)cc3nc2o1`, `Cc1cc(C)c(NC(=O)CS(=O)CC(=O)NCCCc2ccccc2)c(C)c1` (stereo unspecified) is higher in “activity, negative = inhibition” value: -16.6% for the first, -8.29% for the second.

First: CCOC(=O)C1=NNC2(c3ccc(Cl)cc3)C(=O)N(c3cc(C)cc(C)c3)C(=O)C12 (stereo unspecified)
Second: Cc1cc(C)cc(OCC(=O)Nc2ccc3c4c(cccc24)CC3)c1
The “activity, negative = inhibition” value of the first is lower: -3.78% for the first, 2.78% for the second.

Compared with `O=c1cnc2cncnc2n1Cc1ccccc1`, `O=S(=O)(NCc1cccnc1)c1ccc(Cl)nc1` is lower in “activity, negative = inhibition” value: -8.52% for the first, -10.6% for the second.

Compared with `COc1ccc(-n2cnnc2)cc1`, `COc1ccc(-n2c(C)nn(C)c2=O)cc1` is lower in “activity, negative = inhibition” value: -10% for the first, -17.9% for the second.

Going from `COC(=O)c1nc(NC(=O)c2ccccc2)n[nH]1` to `CCCC(=O)Nc1nnc(Cc2ccccc2)s1`, the “activity, negative = inhibition” value rises from -23.8% to 17.3%.

Going from `COc1cc(C(=O)NCCC(C)C)c([N+](=O)[O-])cc1OC` to `COc1ccc(/C=C/C(=O)Nc2nc(C)cc(C)n2)cc1OC`, the “activity, negative = inhibition” value falls from 11.9% to 7.99%.

Compared with `CCCCCCCCCCCCCCCCCC(=O)O[C@H](CC(=O)O)C[N+](C)(C)C`, `Cc1cccc(C)c1NC(=O)CS(=O)CC(=O)NCCCc1ccccc1` (stereo unspecified) is lower in “activity, negative = inhibition” value: 10.3% for the first, -1.79% for the second.

Going from `O=P(O)(O)CCP(=O)(c1ccccc1)c1ccccc1` to `O=C(NCc1nc2ccccc2[nH]1)[C@H]1C[C@@H]1[C@H](NP(=O)(c1ccccc1)c1ccccc1)c1ccccc1`, the “activity, negative = inhibition” value falls from 14.9% to -9.56%.

First: O=C1NC(c2ccc(Br)cc2)Nc2sc3c(c21)CCC3 (stereo unspecified)
Second: S=c1nc(-c2ccccc2)oc2c1CCCC2
The “activity, negative = inhibition” value of the first is lower: -19.6% for the first, -16.9% for the second.

First: CN(C)c1ccc(/C=C2/C(=O)Nc3ccccc32)cc1
Second: COc1ccc(/C=N/NC(N)=S)cc1OC(=O)c1cccc2ccccc12
The “activity, negative = inhibition” value of the first is lower: -1.67% for the first, 14.2% for the second.

Going from `Cc1cc2[nH]c(=O)c3ccccc3n2n1` to `Cc1ccc(/C=C/c2ccc(=O)n(Cc3ccc(Cl)cc3Cl)n2)cc1`, the “activity, negative = inhibition” value rises from -11.2% to 7.32%.

Compared with `CCCc1nnc(NC(=O)CCC(=O)N2CCN(c3ccccn3)CC2)s1`, `Cn1c(=O)c2c(nc(N3CCN(c4ccccn4)CC3)n2Cc2ccc(Cl)cc2Cl)n(C)c1=O` is lower in “activity, negative = inhibition” value: -3.96% for the first, -15.4% for the second.

Compared with `CCOc1cc(NC(=S)NCC2CCCO2)c(OCC)cc1NC(=O)c1cccc(C)c1` (stereo unspecified), `COC(=O)[C@@]1(Cc2ccc(OC)cc2)[C@@H]2C(=CC(=O)[C@H]2CC(=O)C(=O)N2CCCC2)CN1C(=O)c1ccccc1` is higher in “activity, negative = inhibition” value: -16.3% for the first, -5.71% for the second.

Going from `CN(CC(=O)O/N=C(\N)c1ccccn1)S(=O)(=O)c1ccccc1` to `Cc1ccc(S(=O)(=O)N(CC(=O)N2CCN(c3ccc(F)cc3)CC2)C2CCCCC2)cc1`, the “activity, negative = inhibition” value falls from 0.421% to -7.36%.

`CC(C)N(CCNC(=O)C1CCC(=O)N1Cc1ccc(F)cc1)Cc1ccccc1` (stereo unspecified) was tested, and the AC50 was 1.26 µM (active).
For `COc1ccc(N2C(N)=NC(N)=NC2(C)C)cc1`, the AC50 was 14.1 µM (active).
With `CC1(C)N=C(N)N=C(N)N1c1cccc(CSc2ccccc2)c1` the AC50 was 0.251 µM (active).
`CC1(C)N=C(N)N=C(N)N1c1cccc(OCc2cccc(N)c2)c1` was tested, and the AC50 was 2.51 µM (active).
`O=C(OCc1nc2ccccc2[nH]1)C12CC3CC(CC(C3)C1)C2` was tested, and the AC50 was 15.8 µM (active).
In the case of `Cc1ccccc1-c1nc(CS(=O)CC(=O)NCCN2CCN(Cc3ccccc3)CC2)c(C)o1` (stereo unspecified), the AC50 is reported as 14.1 µM (active).
With `CCCC(=O)Nc1nnc(CCN2CCCCC2)s1` the AC50 was 15.8 µM (active).
With `CCn1c(SCc2ccc(Cl)cc2Cl)nc2nc3c(cc2c1=O)CCCC3` the AC50 was 1.26 µM (active).
For `CCN(C1CCCCC1)S(=O)(=O)c1ccc(S(=O)(=O)NCc2ccncc2)cc1`, the AC50 was 7.94 µM (active).

Going from `O=C(O)C/C(=C\c1ccco1)C(=O)O` to `CC(C)(CCc1nc2ccccc2[nH]1)C(=O)O`, the activity, negative = inhibition falls from 1.84% [at 11.4 µM] to -1.31% [at 11.4 µM].

Compared with `Nc1cccc(OCc2nc(N)nc(N)c2-c2ccc(Cl)cc2)c1`, `CC(C)c1ccc(/C=C2\C=C(c3ccc4ccccc4c3)OC2=O)cc1` is higher in activity, negative = inhibition: -14.7% [at 11.4 µM] for the first, 2.54% [at 11.4 µM] for the second.

In the case of `O=C1[C@H]2[C@H]3[C@H](O)[C@H](O)C/C(=N/OC[C@@H](O)COCc4ccco4)[C@H]3CC[C@@H]2C(=O)N1Cc1ccc2c(c1)OCO2`, the activity, negative = inhibition is reported as 3.67% [at 11.4 µM].

`CC(=O)[C@@]1(O)CC[C@H]2[C@H]3C[C@@H](C)C4=CC(=O)C=C[C@]4(C)[C@@]3(F)[C@@H](O)C[C@]21C` was tested, and the “activity, negative = inhibition” value was -0.238% [at 25.6 µM].
